Assay results as given in paper PMC4336329 (PLoS ONE, 2015).
Screen size: about 310,000 compounds; about 14,000 (4.5%) showed an effect of 50% or more. The effect is printed as a negative number. Only a selection was taken, and strong results are over-represented in it overall.

What follows are molecules tested against human ether-à-go-go-related gene (hERG) potassium channel (human, UniProt Q12809) (assay: primary screen, population patch clamp on CHO cells stably expressing hERG; higher = less effect of the substance).
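Also: peak tail current of the secondary pulse compared with the same well before compound.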

human ether-à-go-go-related gene (hERG) potassium channel, sequence (Q12809 whole entry, looked up): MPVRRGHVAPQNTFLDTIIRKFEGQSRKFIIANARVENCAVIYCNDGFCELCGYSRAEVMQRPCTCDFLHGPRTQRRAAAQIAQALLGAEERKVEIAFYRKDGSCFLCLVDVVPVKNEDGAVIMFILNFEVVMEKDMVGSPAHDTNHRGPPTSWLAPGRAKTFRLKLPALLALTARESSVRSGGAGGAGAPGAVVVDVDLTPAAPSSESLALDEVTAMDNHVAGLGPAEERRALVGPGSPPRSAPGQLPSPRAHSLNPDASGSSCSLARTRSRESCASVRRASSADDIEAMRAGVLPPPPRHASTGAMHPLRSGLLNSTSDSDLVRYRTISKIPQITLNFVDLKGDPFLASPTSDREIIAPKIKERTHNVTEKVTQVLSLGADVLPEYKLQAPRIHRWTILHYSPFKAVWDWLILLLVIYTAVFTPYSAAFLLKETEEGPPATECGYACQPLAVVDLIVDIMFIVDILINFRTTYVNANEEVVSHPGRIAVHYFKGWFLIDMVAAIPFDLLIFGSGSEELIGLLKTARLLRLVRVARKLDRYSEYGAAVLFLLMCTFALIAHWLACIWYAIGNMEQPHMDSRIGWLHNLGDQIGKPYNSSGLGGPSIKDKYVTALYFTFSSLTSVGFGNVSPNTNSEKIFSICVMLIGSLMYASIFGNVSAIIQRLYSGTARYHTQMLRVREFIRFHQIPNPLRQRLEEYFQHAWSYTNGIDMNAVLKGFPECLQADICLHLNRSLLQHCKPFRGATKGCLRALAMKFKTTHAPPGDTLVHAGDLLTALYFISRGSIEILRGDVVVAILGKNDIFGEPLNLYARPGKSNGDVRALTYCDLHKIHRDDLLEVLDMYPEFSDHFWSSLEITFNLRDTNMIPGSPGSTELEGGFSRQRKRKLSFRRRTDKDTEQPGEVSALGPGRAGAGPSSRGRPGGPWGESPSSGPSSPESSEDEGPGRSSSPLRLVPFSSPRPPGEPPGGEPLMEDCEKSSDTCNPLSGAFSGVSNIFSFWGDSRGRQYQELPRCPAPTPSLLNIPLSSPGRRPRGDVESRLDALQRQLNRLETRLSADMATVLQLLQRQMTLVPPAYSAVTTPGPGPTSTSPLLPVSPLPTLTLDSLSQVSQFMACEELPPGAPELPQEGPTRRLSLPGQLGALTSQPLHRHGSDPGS

Row | Compound | hERG current change (%, negative = inhibition) at 10uM [%]
1 | O=C(CN1CCN(Cc2ccccc2)CC1)Nc1cccc(C(F)(F)F)c1 | -71.6
2 | CCN(CC)CCn1c(SCC(=O)NCc2ccccc2)nc2c(sc3ccccc32)c1=O | -29.3
3 | c1ccc(CN2CCN(c3ncccn3)CC2)cc1 | 11.6
4 | COc1ccc(-c2sc(Nc3ccccc3)n[n+]2-c2ccc(F)cc2)c(C)c1C.[Cl-] | -74.5
5 | CCCCCCCNC(=O)c1cc(-c2ccncc2)nc2ccccc12 | 7.84
6 | Cc1cc(C)c2c(n1)SCC(=O)N2CC(=O)Nc1cc(F)ccc1F | -7.16
7 | CC(C)C(=O)Nc1ccc(S(=O)(=O)N2CCC(c3nc4ccccc4[nH]3)CC2)cc1 | -42.7
8 | Cc1cc(C)cc(NC(=O)C2CCN(c3nc(C)cc(C)n3)CC2)c1 | -3.58
9 | CCOc1cc(CNCCc2ccc(S(N)(=O)=O)cc2)ccc1OCc1ccccc1.Cl | -55.9
10 | COC(=O)[C@H]1C[C@@H]1[C@H](NC(=O)c1cc(C)on1)c1ccccc1 | 10.3
11 | COc1cc(C2NC(=S)NC(c3ccccc3)=C2C(C)=O)ccc1O (centres unmarked) | 15.4
12 | O=C(c1cccs1)N1CCN(c2ccccc2)CC1 | -0.00412
13 | COc1ccc(CCNC(=O)c2cc3c(=O)n4ccccc4nc3n(C3CCCCC3)c2=N)cc1 | -81.3
14 | CC(C)C(=O)N1CCN(c2ccc(NC(=O)c3ccc(Br)o3)cc2)CC1 | -0.0806
15 | CC(Oc1ccc(Br)cc1)C(=O)NC1CCCCCC1 (centres unmarked) | -12.4
16 | Cc1ccc(CN2C(=O)/C(=C\c3ccc(C(=O)NCc4cccnc4)cc3)Oc3ccccc32)cc1 | 12.9
17 | CCCN1CCN(C(=O)c2ccc3nc(CC)c(CC)nc3c2)CC1 | 1.54
18 | Cc1cc(C)c(OCC(=O)OCC(=O)N2CCN(C(=O)c3ccco3)CC2)c(C)c1 | -30.4
19 | CCCc1cc(=O)oc2cc(OCc3cc(OC)c(OC)c(OC)c3)c(Cl)cc12 | 17.4
20 | COc1ccc(N2CC(O)(c3ccc(OC(F)F)cc3)[N+]3=C2CCCC3)cc1.[Br-] (centres unmarked) | -70
21 | O=C1CC[C@H](O)CCN1[C@H](CSc1ccc(Br)cc1)Cc1ccccc1 | -24.3
22 | CCC(=O)c1ccc(OCC(O)Cn2nc(C)c(C(C)=O)c2C)cc1 (centres unmarked) | -36.7

Row | Compound | hERG current change (%, negative = inhibition) at 10uM [%]
23 | N#Cc1nc(COc2cccc(Cl)c2)oc1NCc1ccncc1 | -73.7
24 | N=c1c2c(-c3ccccc3)c(-c3ccccc3)n(Cc3ccco3)c2ncn1CCN1CCOCC1 | -75.9
25 | CC(=O)C1=C(O)C(=O)N(c2ccc(O)cc2)C1c1ccc(Cl)cc1 (centres unmarked) | 17.4
26 | COC(=O)c1ccc(OC(=O)CCS(=O)(=O)c2ccc(C)cc2)cc1 | -16.4
27 | CCCc1cc(C(=O)N2CCCC(N3CCN(c4ccccc4C)CC3)C2)n(C)n1 (centres unmarked) | -35.8
28 | COC(=O)c1cc2c(ccn2-c2ccc(F)cc2)n1CC(=O)C(C)(C)C | 14.3
29 | CS(=O)(=O)N1CCC(C(=O)Nc2cccc(F)c2)CC1 | 15.2
30 | O=C1CCN(CCCc2ccccc2)CCN1CCO | 2.01
31 | CC(=O)OC1N=C(c2ccc(Cl)cc2)c2cc(Br)ccc2NC1=O (centres unmarked) | -55
32 | O=C(CCSc1ccc(Cl)cc1)N1CCN(c2ccc(O)cc2)CC1 | -23.8
33 | O=C(NCCc1cccc(Cl)c1)C1CCC(=O)N(Cc2ccc(Cl)cc2)C1 (centres unmarked) | -52.3
34 | N#Cc1ccc(NC(=O)c2cc(S(=O)(=O)N3CCOCC3)ccc2N2CCCC2)cc1 | -80.4
35 | COc1ccc(NC(=O)c2cn(CCC#N)nc2-c2ccc([N+](=O)[O-])cc2)cc1 | 2.58
36 | CCN(/C=N/c1sc2c(c1C#N)CCCCC2)CC | 5.56
37 | COc1ccc(OCC(=O)Nc2ccc3c(c2)nc(CCN2CCN(C)CC2)n3C)cc1 | -8.47
38 | Cc1oc(-c2ccccc2)nc1CS(=O)CC(=O)N1CCc2ccccc2C1 (centres unmarked) | -20.5
39 | O=C(NCC1CC1)c1onc(CSc2ccncc2)c1C(=O)NCC1CC1 | -11.9
40 | COc1ccc2nc(SCCN(C)C)[nH]c2c1.Cl | 12.3
41 | CC1CC(C)CN(C(=O)c2cc3ccccc3o2)C1 (centres unmarked) | -2.2
42 | COc1ccc(C(=O)N2CCN(c3cccc(Cl)c3)CC2)c(OC)c1 | -44.6
43 | CCCC(=O)Nc1ccc(N2CCN(CC)CC2)c(Cl)c1.Cl | -47.8
44 | CCOC(=O)c1cnc(Nc2ccc(OCC)cc2)nc1C | 12.6
